Source: PubChem BioAssay
In the library only some 2.3% were active in any assay of this set; here they are far more common.
AMA1-RON2 inh: qHTS for Inhibitors of AMA1-RON; Towards Development of Antimalarial Drug Lead: Primary Screen | AID 720542, 2013 | Potency, µM (highest dose often 58.2 µM), without a hit: at the top dose activity change, negative = inhibition, most hits filed as inhibitors | AlphaScreen AMA1-biotinylated RON2 peptide binding | actives 0.2% (n = 360,000) | Plasmodium falciparum AMA1 (3D7) - RON2 peptide interaction;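 also: 0% = vehicle wells and -100% = peptide control; nearly all actives have a fitted effect of over 45% in size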
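AMA1 (3D7) with his tag at 25 nM final met compounds first, then biotinylated RON2 peptide at 25 nM; detection used donor plus acceptor beads, 10 µg/mL apiece, read by AlphaScreen after 30 min at room temperature.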
AmpC detergent: qHTS Inhibitors of AmpC Beta-Lactamase (assay with detergent); P00811; Potency, µM (highest dose often 114 µM), for inactives: top-dose activity change, negative = inhibition, most hits filed as inhibitors; actives 0.041% (n = 370,000); AmpC hydrolysis of nitrocefin, absorbance 480 nm, 0.01% Triton;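 also: 0% = no-compound wells and -100% = no-enzyme wells; nearly all actives have a fitted effect of over 25% in size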
Target sequence (P00811 whole entry, looked up): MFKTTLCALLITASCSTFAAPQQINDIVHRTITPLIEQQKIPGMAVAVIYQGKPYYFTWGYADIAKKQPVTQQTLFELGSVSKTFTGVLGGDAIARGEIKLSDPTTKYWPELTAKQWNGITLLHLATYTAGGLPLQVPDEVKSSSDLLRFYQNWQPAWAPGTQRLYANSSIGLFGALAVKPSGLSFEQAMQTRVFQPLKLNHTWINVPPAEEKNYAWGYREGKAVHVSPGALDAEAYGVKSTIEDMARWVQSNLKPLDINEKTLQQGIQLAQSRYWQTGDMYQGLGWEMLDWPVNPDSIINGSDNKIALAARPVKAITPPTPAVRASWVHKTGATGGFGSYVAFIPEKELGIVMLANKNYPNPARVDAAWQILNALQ
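AmpC (5.3 nM in the dispensed reagent) in 20 mM phosphate pH 7.0 with 0.01% (detergent screen) or 0.0001% Triton X-100 was preincubated with compounds for 15 min at room temperature. Nitrocefin was then added from an 800 uM solution, and hydrolysis was followed at 480 nm.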
LASV entry inh: qHTS for Inhibitors of binding or entry into cells for Lassa Virus; AID 540256, 2011; Lassa virus pseudotype entry inhibition, cell reporter; Potency, µM (doses to about 37.9 µM), without a hit: at the highest dose activity change, negative = inhibition, hits mostly inhibitors; actives 1.2% (n = 300,000); calls by dose curve; tested in HEK293 cells; also: nearly all actives have a fitted effect of over 50% in size
AmpC inh no detg: qHTS Inhibitors of AmpC Beta-Lactamase (assay without detergent). P00811. actives 0.52% (n = 330,000). AmpC nitrocefin hydrolysis, absorbance 480 nm, 0.0001% Triton. Potency, µM (highest dose often 57.1 µM), for inactives: at the top dose activity change, negative = inhibition, usual class: inhibitors. AID 485341, 2010;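 also: plate controls were no compound for no effect and no enzyme for full effect; nearly all actives have a fitted effect of over 20% in size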
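AmpC (5.3 nM in the dispensed reagent) in 20 mM phosphate pH 7.0 with 0.01% (detergent screen) or 0.0001% Triton X-100 was preincubated with compounds for 15 min at room temperature. Nitrocefin was then added from an 800 uM solution, and hydrolysis was followed at 480 nm.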
MARV entry inh: qHTS for inhibitors of binding or entry into cells for Marburg Virus | Marburg virus pseudotyped entry inhibition, cell reporter | Potency, µM (series often up to 37.8 µM), for the others: at the highest dose activity change, negative = inhibition, hits mostly inhibitors | actives 1.8% (n = 300,000) | AID 540276, 2011; calls by dose curve; tested in HEK293 cells
* = called active by the depositor; u = inconclusive; x = no result given; ! = not confirmed by another sample; [ ] = dose if it differs, or a comment. Unless noted, calls follow the shape of the dose curve; as a rule, active = well fitted curve in the direction sought with a large enough effect; inconclusive = small, poorly fitted or top-dose-only effect, or another doubt; inactive = no such curve, though single readings can be large; an effect the other way counts as inactive or inconclusive. Unless noted, % is scaled to controls: 0 for no effect and ±100 for the full control effect; potency is read from the fitted curve at half-maximal effect.

SMILES | AMA1-RON2 inh | AmpC detergent | LASV entry inh | AmpC inh no detg | MARV entry inh
O=C1NCCc2c1[nH]c1ccc([N+](=O)[O-])cc21 | 2% | -8% | x | -12% | 13%[46.1 µM]
Cc1cc2cc(CN(Cc3cccs3)C(=S)NCc3ccco3)c(=O)[nH]c2cc1C | -10% | -8% | -28% | -37% | 14µM*
Cc1ccc(NC(=O)CSc2nc3ccccc3c3nc(CCn4c(C)nc5ccccc54)nn23)cc1F | x | -4% | -12%[46.1 µM] | x | x
COc1ccc(-n2nc(C(=O)NCC(=O)Nc3cc(C)ccc3OC)c3ccccc3c2=O)c(OC)c1 | 10% | -11% | 6.3µM* | -10% | 2%[46.1 µM]
Cc1ccc2c(c1)cc1c(=O)n(CC(=O)NCc3ccco3)nc(C)n12 | x | 2% | x | x | u
CCOC(=O)N1CCN(C(=O)CS(=O)(=O)c2cn(Cc3ccccc3Cl)c3ccccc23)CC1 | 7% | u | x | 4µM* | x
CCc1nc(SCc2ccc(Br)cc2)n[nH]1 | 27% | 0% | 16% | -28% | u
O=C(Cc1ncc(C(F)(F)F)cc1Cl)Nc1ccc(F)cc1 | 2% | 1% | -15% | 0.16µM* | -9%
CC(C(=O)NC1CCCC1)N(C(=O)Cn1nnc(-c2ccc(F)cc2)n1)c1ccccc1F (configuration not stated) | -10% | -13% | u | 65% | 8.2µM*
CN(CC(=O)Nc1ccccc1Br)CC(=O)Nc1ccccc1-c1ccccc1 | 123% | -9% | x | 100% | x
CC(C)(C)c1ccc(C(=O)NNc2cc(N3CCCCC3)nc(N3CCCCC3)n2)cc1 | 16% | -1% | -15% | 0.16µM* | u
Cc1cccc(OCC(=O)NCCc2nc3ccccc3[nH]2)c1C | x | 4% | 1%[46.1 µM] | x | -1%[46.1 µM]
Cc1ccc(S(=O)(=O)c2[nH]c(-c3ccccc3)nc2SC(C)C(=O)O)cc1 (configuration not stated) | x | 3% | 11%[46.1 µM] | x | -2%[46.1 µM]
Cc1nc(NS(=O)(=O)c2ccccc2)sc1NC(=O)Nc1ccc(Cl)cc1 | 40% | -13% | x | 16µM* | x
O=C(O)c1cccc(N/N=C/c2ccc(F)c(F)c2)c1 | 11% | -1% | 4µM* | -10% | u
CC(=O)[C@@]1(O)CC[C@H]2[C@@H]3CCC4=CC(=O)CC[C@]4(C)[C@H]3CC[C@@]21C | 8% | -5% | 21µM*! | -19% | 18%
CC1Cc2ccccc2N1S(=O)(=O)c1cccc(C(=O)NCc2ccco2)c1 (configuration not stated) | -10% | x | 10µM* | -32% | u
Fc1ccc(Nc2nc(N3CCOCC3)nc(N3CCOCC3)n2)cc1 | 3% | -3% | u | 17% | 7.1µM*
COc1cc(N/C(N)=N/c2nc(C)cc(C)n2)c(OC)cc1Cl | 0% | 5% | -23% | -34% | 9.2µM*
COc1ccc(C(=O)/C=C/c2ccccc2)c(OC)c1 | -3% | -1% | x | -13% | x
Cc1ccc(-c2cc(C(=O)N3CCCCCC3)no2)cc1 | -19% | -2% | u | -7% | u
CCN(CC)CCCn1c(C)cc2c(c1=O)[C@@H](c1cccc(Cl)c1)C(C#N)=C(N)O2 | x | x | x | x | 11µM*
CCN1/C(=C/c2ccc3cc(C)ccc3[n+]2CC)Sc2ccccc21 | -27% | 0% | 5.2µM* | 4% | 1µM*
Cc1nc2c(o1)CCc1ccccc1[C@H]2O | x | x | x | x | 11%
COc1ccc(C2=Nc3ccc(OC(F)(F)F)cc3NC(c3cccnc3)=N2)cc1 | x | -4% | 0%[46.1 µM] | x | -4%[46.1 µM]
SMILES | AMA1-RON2 inh | AmpC detergent | LASV entry inh | AmpC inh no detg | MARV entry inh
O=C1CN(C(=O)c2ccc(Cl)cc2Cl)C(c2ccc(F)cc2)c2cc(F)ccc2N1 (configuration not stated) | x | 8% | u | x | 0%[46.1 µM]
Cc1cc(C)c(/C=C/c2onc(C)c2S(=O)(=O)N2CCC(C(=O)N(C)Cc3ccccc3)CC2)c(C)c1 | x | -1% | u | x | x
CCCOc1ccc(C2NC(=S)NC(C)=C2C(=O)c2ccccc2)cc1OC (configuration not stated) | 13% | -10% | -4% | u | 15µM*
O=C1C=CC2=C3c4cc(O)c(O)cc4CC3(O)COC2=C1O (configuration not stated) | 2.8µM* | x | x | x | x
Cc1ccc(NC(=O)CN2C(=O)c3cccnc3Sc3ccccc32)cc1C | x | -3% | 0%[46.1 µM] | x | x
CC(C)c1nnc(NC(=O)CCS(=O)(=O)c2nc(-c3cccs3)cc(C(F)(F)F)n2)s1 | 2% | -4% | u | 25% | 13µM*
Cc1cccc2sc(NC(=O)C3CCN(C(=O)c4ccco4)CC3)nc12 | 13% | 0% | 7.9µM* | 1% | u
COc1cc(/C=C(/C#N)C(=O)Nc2ccccc2)ccc1OCc1ccc(C(=O)O)cc1 | 9% | 7% | x | -24% | x
O=C(O)/C=C/c1ccc([N+](=O)[O-])o1 | -6% | -2% | 12%[46.1 µM] | -14% | u
COc1ccccc1N(C)S(=O)(=O)c1ccc(C(=O)NC2CCCCC2)cc1 | -3% | 3% | 10µM* | -24% | -13%
CCOC(=O)CCN1C(=O)[C@H]2[C@H]3[C@H](O)[C@H](O)C/C(=N\NC(=O)OCc4ccc(OC)cc4)[C@@H]3CC[C@H]2C1=O | x | x | x | x | 12%[14.2 µM]
Cc1ccc(C)c(S(=O)(=O)N2CCC(c3nc4c(nnn4Cc4ccc(F)cc4)c(=O)[nH]3)CC2)c1 | 1% | -2% | u | 10% | -25%
Cc1nc(SCc2cc(=O)c3cccc(F)c3[nH]2)n[nH]1 | x | 19% | 25%[46.1 µM] | x | x
Cc1ccc(S(=O)(=O)N2CCN(c3ccnc4cc(Cl)ccc34)CC2)cc1 | -14% | 7% | -22%[46.1 µM] | 30% | 5µM*
O=C(Nc1cc(Sc2ccccn2)cc([N+](=O)[O-])c1)c1ccc(Cl)cc1 | -21% | -2% | u | 32µM* | u
CCOc1ccc(OCc2ccc(C(=O)N/N=C(\C)c3ccccn3)cc2)cc1 | 54% | u | 11µM* | -4% | 7.9µM*
c1ccc(-c2[nH]ncc2-c2ccnc(-c3ccc(OCCN4CCOCC4)cc3)c2)nc1 | x | x | 6% | x | x
Cc1cccc2cc(/C=N/NC(=O)[C@H]3C[C@@H]3c3ccccc3)c(Cl)nc12 | 4% | -3% | u | -6% | 8%[46.1 µM]
CC(C)(C)NS(=O)(=O)c1ccc(Oc2ncc(C(F)(F)F)cc2Cl)cc1 | -2% | -5% | u | 5µM* | u
COc1cccc(OC)c1OCCCN1CCC(Cc2ccccc2)CC1 | -21% | -4% | u | 22% | 11µM*
NNC(=O)/C(=N/Nc1ccccc1)S(=O)(=O)c1ccc(Cl)cc1 | 39%[2.32 µM] | u | 16µM* | 40µM* | u
CN1[C@H]2CC(OC(=O)[C@H](CO)c3ccccc3)C[C@H]1[C@H]1O[C@H]12 (some centres not stated) | x | x | x | x | -11%[46.1 µM]
